Data from PubChem BioAssay (NCATS).
Where “and” joins values, the source holds several entries; their conditions need not be identical. Identical values can stand only once. Inconclusive results are not listed. Calls of active or inactive are those of the source. Unless noted, calls follow the shape of the dose curve; as a rule, active = well fitted curve in the direction sought with a large enough effect; inconclusive = small, poorly fitted or top-dose-only effect, or another doubt; inactive = no such curve, though single readings can be large; an effect the other way counts as inactive or inconclusive.

Tests used:
[1] = target: Glucocorticoid receptor (Homo sapiens) (UniProt P04150); assay: GR-GFP Redistribution (AID 450;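 active = compounds whose dose series gives a full or clear partial fitted curve of increased nuclear translocation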; also: potency is read from the fitted curve at half-maximal effect); details: U2OS GR-GFP nuclear translocation, laser cytometry, 2 h
[2] = target: Glucocorticoid receptor (Homo sapiens) (UniProt P04150); assay: GR-EFC Redistribution (AID 451; calls by dose curve; also: potency is read from the fitted curve at half-maximal effect); details: CHO-K1 GR-EFC translocation, beta-gal luminescence, 2 h
Outline: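 Translocation of GR-ED fusion to nuclear EA restores b-gal, read by luminescence after 1 h room-temperature detection. Engineered CHO-K1 biosensor cells, 1,000/well, exposed 2 h at 37 C to titrations up to 46 uM final.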

[3] = target: Mitogen-activated protein kinase 10 (Mus musculus) (UniProt Q61831); assay: JNK3 AlphaScreen Assay (AID 530; active = well fitted curve in either direction with a large enough effect, not every such curve was filed as active;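 also: kinase came from lysate of stimulated human HepG2 cells; signal reports phosphorylation of biotinylated GST-cJun 1-79 at Ser73 with 10 µM ATP; % is scaled to controls: 0 for no effect and ±100 for the full control effect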)
Outline: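 Compound titrations were preincubated 15 minutes at room temperature with substrate, antibody and pre-activated JNK3-containing HepG2 lysate. Reactions were started with 10 uM ATP and stopped with EDTA-containing bead buffer for AlphaScreen detection.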

[4] = target: 3',5'-cyclic-AMP phosphodiesterase 4B (Homo sapiens) (UniProt Q07343); assay: qHTS Assay for Inhibitors of PDE-IV (AID 607; active = well fitted activation curve with a large enough effect in the main read-out, with a control signal flat, not every such curve was filed as active; also: % of control where 0% means no effect)
Outline: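 Live HEK293 cells with a modified cyclic nucleotide-gated (CNG) channel report intracellular cAMP via membrane-potential dye fluorescence (ex 535/em 590 nm). Endogenous PDE-IV was targeted. Compounds were tested at up to 22.9 uM final; RO 20-1724 100 uM served as control.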

[5] = qHTS Assay for Lipid Storage Modulators (AID 1519; calls by dose curve); details: Drosophila S3 cells, BODIPY lipid droplet/cell ratio, laser cytometry, cells loaded with oleic acid; for activity change, negative = inhibition: at 57.5 µM (top of the series)
Outline: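 Cells seeded at 5,000 per well were treated with compounds over a concentration series and loaded with oleic acid (400 uM, as added). Lipid droplet fluorescence (488 nm excitation, 500-530 nm channel) was read by laser-scanning cytometry and normalized to 20 uM Triacsin C.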

[6] = target: Ubiquitin carboxyl-terminal hydrolase 1 (Homo sapiens) (UniProt O94782); assay: Inhibitors of USP1/UAF1: Pilot qHTS (AID 504865);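 also: rhodamine fluorescence freed from ubiquitin-rhodamine substrate followed over time; top concentration of the series differs between compounds; % is scaled to controls: 0 for no effect and ±100 for the full control effect; nearly all actives have a fitted effect of over 35% in size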
Outline: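 Deubiquitinase activity followed as kinetic rhodamine fluorescence release from 150 nM Ub-Rho. 1 nM USP1/UAF1 with compound, after 15 min room-temperature preincubation, in HEPES pH 7.8 buffer containing TCEP, EDTA, BSA and Tween-20.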

[7] = target: DNA dC->dU-editing enzyme APOBEC-3G (Homo sapiens) (UniProt Q9HC16); assay: qHTS for inhibitors of Vif-A3G interactions: Validation (AID 588379); also: 0% is about no effect
Outline: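 HeLa cells stably expressing Vif and A3G-eYFP, 700 cells/well, incubated overnight at 37 deg C, then exposed to compound overnight at 37 deg C. Inhibition of Vif-mediated degradation read as increased yellow fluorescence (Ex 488/Em 500-530) by laser-scanning cytometry.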

[8] = system: Zika virus NS2B-NS3 protease; assay: Primary screen GU AMC qHTS for Zika virus inhibitors (AID 1347154);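 also: 0% = no-inhibitor control and -100% = no-enzyme control; nearly all actives have a fitted effect of over 70% in size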
Outline: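 Fluorogenic AMC-substrate cleavage by noncovalent NS2B-NS3 protease complex (25 nM, pH 8.0 Tris buffer with Tween 20) followed for 15 minutes at room temperature (~20% conversion). Percent inhibition from ex340/em450 signal change, fitted by 4-parameter Hill equation.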

[9] = Primary qHTS for small molecule stabilizers of the endoplasmic reticulum resident proteome: Secreted ER Calcium Modulated Protein (SERCaMP) assay (AID 1508630); also: % is scaled to controls: 0 for no effect and ±100 for the full control effect
Outline: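 GLuc-SERCaMP-expressing SH-SY5Y cells, pretreated 16 h with compound, are challenged with thapsigargin to empty ER calcium stores; after 4 h, coelenterazine is added directly to the medium and luminescence is imaged.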

[10] = AP1 Signaling Pathway (AID 357; active = well fitted curve in either direction with a large enough effect, not every such curve was filed as active;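 also: ME-180 reporter cells stimulated with EGF at its EC50 level; % is scaled to controls: 0 for no effect and ±100 for the full control effect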)
Outline: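 First, ME-180 AP-1-bla cells were cultured overnight at 37 °C in low-serum Opti-MEM. Next, titrated compounds with EC50 EGF were incubated 5 hours. Finally, CCF4 was added for 2.5 hours and the 460/530 nm ratio recorded.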

[11] = NFAT Signaling Pathway (AID 444; active = well fitted curve in either direction with a large enough effect, not every such curve was filed as active;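 also: carbachol stimulus at about its EC50 of 1 µM final; % is scaled to controls: 0 for no effect and ±100 for the full control effect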); details: Jurkat NFAT-bla M1, carbachol, beta-lactamase ratio, 5 h
Outline: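 Read-out: CCF4 FRET ratio (460 nm/530 nm) after 1 h RT dye loading, used for %activity and AC50 from titration series. Cells: Jurkat NFAT-β-lactamase/M1 line, treated with compound plus 1 uM carbachol for 5 h, 37 °C.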

[12] = Stat Signaling Pathway (AID 446; active = well fitted curve in either direction with a large enough effect, not every such curve was filed as active)
Outline: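 IL-6/STAT signaling read in ME-180 cells via an SIE beta-lactamase reporter. Stimulus was 40 pM IL-6 (its AC50) for 5 hrs, so both activation and inhibition register.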

[13] = target: Cytochrome P450 1A2 (Homo sapiens) (UniProt P05177); assay: p450-cyp1a2 (AID 410; calls by dose curve; also: potency is read from the fitted curve at half-maximal effect;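 as to activity change, negative = inhibition: -100% = full effect of reference inhibitor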)
Outline: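 20nM CYP1A2 with 100uM Luciferin-ME (at Km) in 100mM KPO4; compound preincubated 10 min, NADPH regeneration added, 60 min at room temperature. Luciferin quantified by luminescence after detection reagent; normalized to 57 uM furafylline.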

[14] = target: Guanine nucleotide-binding protein G(i) subunit alpha-1 (Homo sapiens) (UniProt P63096); assay: qHTS Assay for Inhibitors of RGS12 GoLoco Motif Activity (Green Fluorophore) (AID 879);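 also: 0% = labeled peptide with Gαi1 and full inhibition = labeled peptide alone without protein; negative values mean loss of peptide binding seen as reduced polarization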
Outline: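 Fluorescence polarization assay: 50 nM Gαi1 with 10 nM FITC-labeled RGS12 GoLoco peptide in 10 mM Tris pH 7.5, 150 mM NaCl, 0.1 mM GDP, 0.05% NP40, 10 min at room temperature with compound.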

[15] = target: Pyruvate kinase (Leishmania mexicana) (UniProt Q27686); assay: qHTS Validation Assay for Inhibitors of Leishmania Mexicana Pyruvate Kinase (AID 945);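 also: 0% = DMSO only neutral control wells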
Outline: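 Compounds are tested as eight-point concentration series. Reactions contain 0.2 nM LmPYK E451W, 0.5 mM PEP, 0.1 mM ADP, 7 mM MgCl2 and 50 mM KCl at pH 7.2, run 1 h at room temperature, then read by PKLight luminescence.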

[16] = target: Pyruvate kinase PKM (Homo sapiens) (UniProt P14618); assay: qHTS Assay for Activators of Human Muscle Pyruvate Kinase (AID 954; active = well fitted curve in the direction sought with a large enough effect, not every such curve was filed as active;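 also: 0% = uninhibited enzyme and -100% = no enzyme or full thiadiazolimine inhibition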)
Outline: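 Enzyme was run at intermediate activity so both inhibitors and activators could be detected. ATP formed from ADP and PEP by 0.1 nM human PKM2 during a 1 h room-temperature incubation was quantified by coupled luciferase luminescence.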

[17] = target: Alpha-galactosidase (Coffea arabica) (UniProt Q42656); assay: Counterscreen for Glucocerebrosidase Inhibitors: qHTS Assay for Coffee Bean alpha-Galactosidase at pH 4.5 (AID 957);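 also: plate controls were enzyme alone for no effect and no enzyme for full effect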
Outline: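 Coffee bean enzyme (2 nM) with 80 uM 4-methylumbelliferyl alpha-D-galactopyranoside in 50 mM citric acid, 0.005% Tween-20, pH 4.5, 20 min at room temperature; compounds 0.7 nM–77 uM. Stopped at pH 10, fluorescence 365/440 nm; AC50 from Hill fits.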

[18] = target: Alpha-galactosidase A (Homo sapiens) (UniProt P06280); assay: Counterscreen for Glucocerebrosidase Inhibitors: qHTS Assay for Human alpha-Galactosidase at pH 4.5 (AID 992); also: 0% is about no effect
Outline: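 Read-out is 4-methylumbelliferone fluorescence (365 nm excitation, 440 nm emission) after a pH 10 NaOH/glycine stop. Reactions held 2 nM enzyme and 80 uM substrate at pH 4.5 for 20 min at room temperature.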

[19] = target: alpha-glucosidase (Oryza sativa, rice) (UniProt Q653V4); assay: Counterscreen for Glucocerebrosidase Inhibitors: qHTS Assay for Rice alpha-Glucosidase at pH 5.0 (AID 997);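 also: 0% = full activity with enzyme and -100% = basal without enzyme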
Outline: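 Rice alpha-glucosidase (4 nM final) with 400 uM 4-methylumbelliferyl-alpha-D-glucopyranoside in citrate buffer pH 5.0, 20 min at room temperature, stopped at pH 10; fluorescence 365/440 nm, compounds 0.7 nM–77 uM, AC50 from Hill fits.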

[20] = target: Alpha-galactosidase (Coffea arabica) (UniProt Q42656); assay: Counterscreen for Glucocerebrosidase Inhibitors: qHTS Assay for Coffee Bean alpha-Galactosidase at pH 5.9 (AID 998);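 also: plate controls were uninhibited enzyme for no effect and no-enzyme basal signal for full effect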
Outline: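 Compounds were titrated from 0.7 nM to 77 uM against green coffee bean alpha-galactosidase (2 nM) using 80 uM fluorogenic 4-methylumbelliferyl substrate. After 20 min at room temperature, reactions were stopped at pH 10 and read by fluorescence.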

[21] = measured here: cell count channel max response
[22] = measured here: lipid channel max response

DNA dC->dU-editing enzyme APOBEC-3G (Homo sapiens), sequence (Q9HC16 whole entry, looked up): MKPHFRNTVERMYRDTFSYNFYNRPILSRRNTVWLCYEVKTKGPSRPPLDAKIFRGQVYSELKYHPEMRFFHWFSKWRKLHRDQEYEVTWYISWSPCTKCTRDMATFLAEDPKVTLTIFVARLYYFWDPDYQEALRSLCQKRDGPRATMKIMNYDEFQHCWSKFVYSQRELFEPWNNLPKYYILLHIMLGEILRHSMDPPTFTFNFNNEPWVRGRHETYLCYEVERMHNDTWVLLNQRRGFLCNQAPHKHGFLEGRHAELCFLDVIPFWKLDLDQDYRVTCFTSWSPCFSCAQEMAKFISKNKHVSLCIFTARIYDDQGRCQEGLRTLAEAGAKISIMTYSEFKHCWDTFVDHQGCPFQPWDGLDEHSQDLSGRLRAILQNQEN
Cytochrome P450 1A2 (Homo sapiens), sequence (P05177 whole entry, looked up): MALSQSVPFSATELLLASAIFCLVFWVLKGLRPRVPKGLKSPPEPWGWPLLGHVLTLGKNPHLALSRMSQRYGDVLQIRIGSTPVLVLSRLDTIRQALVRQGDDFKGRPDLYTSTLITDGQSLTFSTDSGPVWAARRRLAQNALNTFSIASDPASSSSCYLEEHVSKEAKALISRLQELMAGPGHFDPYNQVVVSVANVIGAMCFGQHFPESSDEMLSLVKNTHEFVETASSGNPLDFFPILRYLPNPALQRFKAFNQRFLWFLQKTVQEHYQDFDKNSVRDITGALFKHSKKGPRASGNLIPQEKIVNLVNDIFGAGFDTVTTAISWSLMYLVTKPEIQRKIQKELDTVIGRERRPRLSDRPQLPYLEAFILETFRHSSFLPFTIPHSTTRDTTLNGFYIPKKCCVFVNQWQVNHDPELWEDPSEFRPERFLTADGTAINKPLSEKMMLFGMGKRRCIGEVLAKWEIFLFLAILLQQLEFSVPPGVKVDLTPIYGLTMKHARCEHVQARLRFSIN
3',5'-cyclic-AMP phosphodiesterase 4B (Homo sapiens), sequence (Q07343 whole entry, looked up): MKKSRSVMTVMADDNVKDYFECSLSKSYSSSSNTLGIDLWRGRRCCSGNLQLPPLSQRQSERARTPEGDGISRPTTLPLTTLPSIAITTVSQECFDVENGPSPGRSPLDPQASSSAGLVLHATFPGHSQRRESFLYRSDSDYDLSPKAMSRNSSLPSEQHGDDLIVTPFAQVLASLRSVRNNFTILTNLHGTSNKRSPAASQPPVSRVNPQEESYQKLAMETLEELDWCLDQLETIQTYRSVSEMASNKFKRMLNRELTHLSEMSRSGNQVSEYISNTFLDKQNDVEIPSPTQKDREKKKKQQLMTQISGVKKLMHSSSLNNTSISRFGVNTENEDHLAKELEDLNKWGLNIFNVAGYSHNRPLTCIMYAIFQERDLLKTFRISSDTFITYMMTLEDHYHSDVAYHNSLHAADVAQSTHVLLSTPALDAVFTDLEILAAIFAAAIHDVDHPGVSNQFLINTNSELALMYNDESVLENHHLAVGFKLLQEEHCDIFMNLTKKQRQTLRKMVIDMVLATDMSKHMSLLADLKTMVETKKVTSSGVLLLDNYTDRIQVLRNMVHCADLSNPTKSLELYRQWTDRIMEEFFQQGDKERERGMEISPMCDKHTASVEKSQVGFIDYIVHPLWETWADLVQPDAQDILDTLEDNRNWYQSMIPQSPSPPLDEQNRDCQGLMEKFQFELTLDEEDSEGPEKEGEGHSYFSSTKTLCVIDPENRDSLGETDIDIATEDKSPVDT
Glucocorticoid receptor (Homo sapiens), sequence (P04150 whole entry, looked up, the tested form may be a part): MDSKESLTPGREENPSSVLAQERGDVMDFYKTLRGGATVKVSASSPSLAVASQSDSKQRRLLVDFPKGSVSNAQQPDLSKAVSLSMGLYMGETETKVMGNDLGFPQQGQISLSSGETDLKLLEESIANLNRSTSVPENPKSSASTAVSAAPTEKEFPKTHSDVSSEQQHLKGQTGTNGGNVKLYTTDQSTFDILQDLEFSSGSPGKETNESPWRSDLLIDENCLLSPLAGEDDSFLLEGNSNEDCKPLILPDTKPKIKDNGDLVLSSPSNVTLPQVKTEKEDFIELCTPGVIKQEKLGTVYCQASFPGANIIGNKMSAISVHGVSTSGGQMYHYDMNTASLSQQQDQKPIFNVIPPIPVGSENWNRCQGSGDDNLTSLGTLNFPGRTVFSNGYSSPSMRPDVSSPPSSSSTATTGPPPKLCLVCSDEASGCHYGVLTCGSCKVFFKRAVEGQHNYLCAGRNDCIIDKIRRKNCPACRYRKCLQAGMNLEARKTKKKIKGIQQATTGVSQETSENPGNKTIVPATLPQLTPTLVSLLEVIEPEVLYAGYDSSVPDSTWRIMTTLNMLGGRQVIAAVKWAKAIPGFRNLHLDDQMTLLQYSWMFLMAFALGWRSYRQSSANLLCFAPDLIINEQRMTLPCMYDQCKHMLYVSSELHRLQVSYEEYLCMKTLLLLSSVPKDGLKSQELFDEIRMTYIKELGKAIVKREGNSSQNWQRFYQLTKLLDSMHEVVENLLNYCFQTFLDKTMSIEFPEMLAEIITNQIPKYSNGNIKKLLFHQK
Ubiquitin carboxyl-terminal hydrolase 1 (Homo sapiens), sequence (O94782 whole entry, looked up): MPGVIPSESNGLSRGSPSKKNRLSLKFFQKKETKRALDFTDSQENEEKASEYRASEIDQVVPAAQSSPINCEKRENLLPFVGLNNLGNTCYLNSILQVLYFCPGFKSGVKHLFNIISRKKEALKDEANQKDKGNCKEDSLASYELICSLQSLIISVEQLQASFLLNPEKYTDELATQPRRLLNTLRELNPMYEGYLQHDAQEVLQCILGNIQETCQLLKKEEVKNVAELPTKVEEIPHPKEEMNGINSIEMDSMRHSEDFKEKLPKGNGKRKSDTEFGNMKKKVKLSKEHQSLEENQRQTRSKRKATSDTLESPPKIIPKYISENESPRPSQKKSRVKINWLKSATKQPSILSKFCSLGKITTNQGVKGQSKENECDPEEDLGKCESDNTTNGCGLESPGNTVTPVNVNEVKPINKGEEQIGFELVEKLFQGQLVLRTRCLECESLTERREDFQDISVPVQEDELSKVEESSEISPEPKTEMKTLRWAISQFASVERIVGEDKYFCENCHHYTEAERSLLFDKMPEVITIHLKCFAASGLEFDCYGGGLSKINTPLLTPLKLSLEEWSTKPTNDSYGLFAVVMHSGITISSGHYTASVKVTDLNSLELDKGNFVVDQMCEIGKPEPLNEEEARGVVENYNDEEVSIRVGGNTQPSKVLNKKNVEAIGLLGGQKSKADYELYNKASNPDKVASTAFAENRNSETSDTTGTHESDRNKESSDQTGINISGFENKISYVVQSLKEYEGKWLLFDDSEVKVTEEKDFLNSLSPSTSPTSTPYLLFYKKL
Alpha-galactosidase (Coffea arabica), sequence (Q42656 whole entry, looked up): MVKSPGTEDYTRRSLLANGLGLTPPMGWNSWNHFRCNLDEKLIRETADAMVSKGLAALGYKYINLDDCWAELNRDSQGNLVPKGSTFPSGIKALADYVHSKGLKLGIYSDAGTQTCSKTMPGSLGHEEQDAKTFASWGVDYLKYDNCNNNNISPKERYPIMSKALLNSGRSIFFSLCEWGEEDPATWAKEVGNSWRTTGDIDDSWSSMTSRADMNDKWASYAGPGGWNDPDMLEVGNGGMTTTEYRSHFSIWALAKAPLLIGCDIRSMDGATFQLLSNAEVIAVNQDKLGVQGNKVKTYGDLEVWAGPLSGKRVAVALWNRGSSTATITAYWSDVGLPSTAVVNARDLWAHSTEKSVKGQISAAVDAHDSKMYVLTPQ
Alpha-galactosidase A (Homo sapiens), sequence (P06280 whole entry, looked up): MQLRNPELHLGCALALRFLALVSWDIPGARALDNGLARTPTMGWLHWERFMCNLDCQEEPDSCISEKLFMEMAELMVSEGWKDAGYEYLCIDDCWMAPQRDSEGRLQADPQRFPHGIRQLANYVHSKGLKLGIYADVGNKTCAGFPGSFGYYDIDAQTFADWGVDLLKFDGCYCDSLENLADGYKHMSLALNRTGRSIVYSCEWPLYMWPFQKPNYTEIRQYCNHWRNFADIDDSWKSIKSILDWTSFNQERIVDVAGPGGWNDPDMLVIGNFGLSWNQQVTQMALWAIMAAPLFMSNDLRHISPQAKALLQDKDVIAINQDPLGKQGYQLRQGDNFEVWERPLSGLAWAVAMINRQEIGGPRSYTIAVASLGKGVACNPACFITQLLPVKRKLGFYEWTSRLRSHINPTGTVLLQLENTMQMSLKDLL
Guanine nucleotide-binding protein G(i) subunit alpha-1 (Homo sapiens), sequence (P63096 whole entry, looked up): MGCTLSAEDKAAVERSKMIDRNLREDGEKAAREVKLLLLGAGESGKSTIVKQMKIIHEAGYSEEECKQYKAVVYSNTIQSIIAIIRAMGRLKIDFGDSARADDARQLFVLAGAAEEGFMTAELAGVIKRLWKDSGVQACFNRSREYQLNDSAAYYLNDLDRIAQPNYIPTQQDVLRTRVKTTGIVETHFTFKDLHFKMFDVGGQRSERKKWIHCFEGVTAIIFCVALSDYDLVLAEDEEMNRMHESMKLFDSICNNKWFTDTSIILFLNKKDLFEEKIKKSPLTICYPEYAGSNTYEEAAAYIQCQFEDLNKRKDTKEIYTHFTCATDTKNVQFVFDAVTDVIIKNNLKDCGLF
Pyruvate kinase (Leishmania mexicana), sequence (Q27686 2-499 E452W): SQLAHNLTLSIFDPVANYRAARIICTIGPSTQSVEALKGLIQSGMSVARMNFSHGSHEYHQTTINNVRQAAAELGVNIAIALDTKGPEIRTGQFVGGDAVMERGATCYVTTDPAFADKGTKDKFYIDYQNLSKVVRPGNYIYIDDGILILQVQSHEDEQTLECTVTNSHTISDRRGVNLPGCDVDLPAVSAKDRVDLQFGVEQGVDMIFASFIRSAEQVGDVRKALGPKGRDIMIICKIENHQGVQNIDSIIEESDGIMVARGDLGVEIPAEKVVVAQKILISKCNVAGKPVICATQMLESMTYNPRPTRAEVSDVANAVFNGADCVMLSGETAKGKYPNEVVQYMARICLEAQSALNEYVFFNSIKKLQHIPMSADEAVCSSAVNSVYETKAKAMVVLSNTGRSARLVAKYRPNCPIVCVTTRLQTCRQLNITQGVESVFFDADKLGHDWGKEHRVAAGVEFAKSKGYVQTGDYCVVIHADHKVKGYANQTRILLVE

Cc1nc(N)sc1CCN
-8.41%: max response [5, 21]
inactive: Potency [1] > 46 µM | Potency [2] > 46 µM | outcome [3] | Potency [4] | activity change, negative = inhibition [5] 3.05% | Potency [6] | Potency [7] | Potency [8] | Potency [9]
-2.18%: max response [5, 22]

CN1CCN(C(=O)OC2c3nccnc3C(=O)N2c2ccc(Cl)cn2)CC1 (stereo unspecified)
inactive: outcome [10] | activity change, negative = inhibition ([11]; at 17.2 µM (top of the series)) 3% | outcome [12] | Potency [8] | Potency [9]

C/C(O)=C(/C#N)C(=O)Nc1cc(Br)ccc1Br
inactive: outcome [10] | activity change, negative = inhibition ([11]; at 38 µM (top of the series)) 6.53% | outcome [12] | Potency [1] > 46 µM | Potency [2] > 46 µM | Potency [4] | outcome [14] | outcome [15] | outcome [16] | outcome [17] | outcome [18] | outcome [19] | outcome [20] | Potency [7] | Potency [8] | Potency [9]
active: Potency [13] 5.01 µM and 2.51 µM

S=C=Nc1cccc(C2(N3CCCCC3)CCCCC2)c1
inactive: outcome [10] | Potency [13] | outcome [12] | Potency [1] > 46 µM | Potency [2] > 46 µM | outcome [3] | Potency [4] | Potency [7] | Potency [8] | Potency [9]

CCCn1c(C)c(C(=O)c2cccc3ccccc23)c2ccccc21
inactive: Potency [1] > 46 µM | Potency [2] > 46 µM | outcome [3] | Potency [7] | Potency [8] | Potency [9]
active: Potency [13] 2 µM

O=NN1CCCC1c1cccnc1 (stereo unspecified)
inactive: Potency [8] | Potency [9]

O=C(O)[C@H]1[C@H]2CN[C@H](C(=O)O)[C@H]21
inactive: Potency [1] > 46 µM | Potency [2] > 46 µM | outcome [3] | Potency [4] | activity change, negative = inhibition [5] -5.1% | Potency [7] | Potency [8] | Potency [9]
active: Potency [13] 31.6 µM
-16.1%: max response [5, 22]
-11.8%: max response [5, 21]

CNCC/C=C\c1cccnc1
-3.17%: max response [5, 22]
inactive: Potency [13] | Potency [1] > 46 µM | Potency [2] > 46 µM | outcome [3] | Potency [4] | activity change, negative = inhibition [5] 4.36% | Potency [6] | Potency [7] | Potency [8] | Potency [9]
-7.59%: max response [5, 21]

CCOC(=O)c1cc2c(cn1)[nH]c1ccccc12
inactive: outcome [10] | activity change, negative = inhibition ([11]; at 17.2 µM (top of the series)) 26.1% | outcome [12] | Potency [1] > 20.6 µM | Potency [8] | Potency [9]
